Data as given in PubChem BioAssay.
“And” between values parts separate entries of the source, which are not always exact repeats. Equal entries are not always repeated. Unmarked numbers belong to inactive results. Entries that show only a call come without a potency. For some of these results: Potency and affinity values are given separately. The source made the active and inactive calls. Unless noted, how the calls were made is not given here.

What was measured:
[1] = antimalarial activity against Dd2 strain (AID 2302;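 active means growth inhibition above 50% at the single 2 µM test dose, taken to imply half-maximal potency below 2 µM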); details: P. falciparum Dd2 in RBCs, LDH growth readout, 72 h; at 2 µM; active compounds read high
[2] = human hepatoma cell viability loss – ATP luminescence, cytotoxicity control for P. falciparum antimalarial project, primary screen (AID 2303;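 active means inhibition above 50%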); details: HepG2 viability, 24-48 h, at 10 µM, active compounds read high
[3] = biological target: L-lactate dehydrogenase (Plasmodium falciparum (isolate CDC / Honduras)) (UniProt Q27743); assay: PfLDH activity inhibition – cell lysate, 3D7 strain, counter-screen for P. falciparum growth inhibition project (AID 2304); details: P. falciparum 3D7 crude extract, LDH APAD/NBT absorbance; at 2 µM; active compounds read high
L-lactate dehydrogenase (Plasmodium falciparum (isolate CDC / Honduras)), sequence (Q27743 whole entry, looked up): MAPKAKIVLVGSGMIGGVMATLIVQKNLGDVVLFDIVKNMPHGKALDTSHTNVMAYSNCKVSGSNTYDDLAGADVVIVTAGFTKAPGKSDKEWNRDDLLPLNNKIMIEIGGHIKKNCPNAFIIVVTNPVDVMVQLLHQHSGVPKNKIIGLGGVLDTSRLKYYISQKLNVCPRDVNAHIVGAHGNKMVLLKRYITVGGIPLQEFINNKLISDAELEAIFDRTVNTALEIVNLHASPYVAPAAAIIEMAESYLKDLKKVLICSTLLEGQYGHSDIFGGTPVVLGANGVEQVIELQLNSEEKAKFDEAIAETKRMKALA

[4] = inhibition of 3D7 malaria parasite growth – strain 3D7 (AID 2306); details: P. falciparum 3D7 erythrocytic growth, LDH absorbance, 72 h; at 2 µM; active compounds read high
[5] = biological target: Calcium-dependent protein kinase 1 (Plasmodium falciparum (isolate 3D7)) (UniProt P62344); assay: PfCDPK1 kinase inhibitors, biochemical, TCAMS library (AID 1159585; cut-off not given, nearly all actives have IC50 up to about 0.98 µM;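 further: inhibitors leave more ATP so luminescence rises with inhibition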); details: recombinant PfCDPK1, Kinase-Glo ATP depletion luminescence
Calcium-dependent protein kinase 1 (Plasmodium falciparum (isolate 3D7)), sequence (P62344 whole entry, looked up): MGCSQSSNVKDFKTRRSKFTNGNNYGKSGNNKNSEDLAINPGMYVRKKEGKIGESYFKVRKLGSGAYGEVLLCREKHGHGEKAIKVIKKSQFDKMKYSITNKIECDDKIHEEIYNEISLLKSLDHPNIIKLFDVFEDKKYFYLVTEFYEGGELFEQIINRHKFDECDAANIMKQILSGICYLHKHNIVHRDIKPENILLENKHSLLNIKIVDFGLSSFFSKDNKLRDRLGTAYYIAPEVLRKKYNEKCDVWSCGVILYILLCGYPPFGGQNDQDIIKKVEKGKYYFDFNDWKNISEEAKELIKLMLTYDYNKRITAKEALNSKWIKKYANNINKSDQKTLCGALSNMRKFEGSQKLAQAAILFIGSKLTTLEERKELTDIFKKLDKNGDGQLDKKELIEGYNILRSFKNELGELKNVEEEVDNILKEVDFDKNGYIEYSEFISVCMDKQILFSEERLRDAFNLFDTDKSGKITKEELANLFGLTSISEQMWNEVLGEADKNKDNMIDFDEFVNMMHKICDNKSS

[6] = biological target: Plasmodium falciparum protein kinase 6 (PK6, PF3D7_1337100) (UniProt Q8IDW1); assay: PfPK6 kinase inhibitors, biochemical, TCAMS library (AID 1159586); details: recombinant PfPK6, Kinase-Glo ATP depletion luminescence
Plasmodium falciparum protein kinase 6 (PK6, PF3D7_1337100), sequence (Q8IDW1 1-305): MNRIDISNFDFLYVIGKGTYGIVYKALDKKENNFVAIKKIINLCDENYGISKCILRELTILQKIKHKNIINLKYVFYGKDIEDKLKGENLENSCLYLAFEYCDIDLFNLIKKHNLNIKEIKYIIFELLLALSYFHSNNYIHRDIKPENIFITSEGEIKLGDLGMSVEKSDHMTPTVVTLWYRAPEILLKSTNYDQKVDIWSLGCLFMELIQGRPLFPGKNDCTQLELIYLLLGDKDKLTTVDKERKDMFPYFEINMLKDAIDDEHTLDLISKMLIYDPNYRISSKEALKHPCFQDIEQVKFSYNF

[7] = biological target: Protein kinase 7 (PK7), Plasmodium falciparum 3D7 (PF3D7_0213400) (UniProt Q7YTF7); assay: inhibition of Plasmodium PK7 catalytic activity – biochemical, TCAMS antimalarial set, Kinase-Glo luminescence (AID 1159587); details: recombinant PfPK7, Kinase-Glo ATP depletion luminescence
Protein kinase 7 (PK7), Plasmodium falciparum 3D7 (PF3D7_0213400), sequence (Q7YTF7 1-343): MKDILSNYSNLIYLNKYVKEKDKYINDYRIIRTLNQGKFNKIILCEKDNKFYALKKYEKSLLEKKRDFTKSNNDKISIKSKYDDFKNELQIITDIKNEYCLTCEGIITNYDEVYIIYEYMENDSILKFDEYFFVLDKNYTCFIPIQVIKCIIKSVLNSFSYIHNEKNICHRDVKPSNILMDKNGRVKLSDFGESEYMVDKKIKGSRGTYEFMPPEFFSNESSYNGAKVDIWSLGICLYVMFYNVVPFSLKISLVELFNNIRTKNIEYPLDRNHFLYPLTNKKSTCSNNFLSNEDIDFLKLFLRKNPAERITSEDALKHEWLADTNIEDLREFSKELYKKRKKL

[8] = biological target: Calcium-dependent protein kinase 4 (Plasmodium falciparum (isolate 3D7)) (UniProt Q8IBS5); assay: PfCDPK4 kinase inhibitors, biochemical, TCAMS library (AID 1159588; cut-off not given, nearly all actives have IC50 up to about 0.91 µM); details: recombinant PfCDPK4, Kinase-Glo ATP depletion luminescence
Calcium-dependent protein kinase 4 (Plasmodium falciparum (isolate 3D7)), sequence (Q8IBS5 whole entry, looked up): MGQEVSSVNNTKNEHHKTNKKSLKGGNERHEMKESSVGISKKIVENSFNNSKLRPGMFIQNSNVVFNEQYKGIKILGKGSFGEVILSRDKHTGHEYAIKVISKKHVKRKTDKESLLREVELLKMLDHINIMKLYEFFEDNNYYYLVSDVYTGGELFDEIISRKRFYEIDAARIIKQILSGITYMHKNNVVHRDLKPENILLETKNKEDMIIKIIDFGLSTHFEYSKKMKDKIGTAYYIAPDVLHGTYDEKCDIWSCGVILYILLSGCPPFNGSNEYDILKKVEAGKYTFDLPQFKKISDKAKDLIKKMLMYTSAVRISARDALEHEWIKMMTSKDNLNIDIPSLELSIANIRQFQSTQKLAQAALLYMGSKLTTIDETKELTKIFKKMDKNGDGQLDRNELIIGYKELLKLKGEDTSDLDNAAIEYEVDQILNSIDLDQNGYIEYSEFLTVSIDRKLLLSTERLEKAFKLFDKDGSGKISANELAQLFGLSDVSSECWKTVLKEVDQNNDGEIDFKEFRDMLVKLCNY

Compound | growth inhibition [1] | inhibition [2] | inhibition [3] | growth inhibition [4] | outcome [5] | outcome [6] | outcome [7] | outcome [8]
CC(C)C[C@H](Nc1ccc(C#N)c2ccccc12)C(=O)N[C@@H]1CCCc2ccccc21 | 100% (active) | 38% | 10% | 99% (active) | inactive | inactive | inactive | inactive
COC(=O)/C=C/c1ccc(CC(C)NCC(O)c2cccc(Br)c2)cc1 (stereo unspecified) | 93% (active) | 2% | 5% | 97% (active) | inactive | inactive | inactive | inactive
CNC(=O)c1ccc2[nH]cc(C3CCN(CC4CCN(C(=O)/C=C/c5ccc(Cl)c(Cl)c5)CC4)CC3)c2c1 | 88% (active) | 3% | 1% | 100% (active) | inactive | inactive | inactive | inactive
CCCCC/C=C/C(=O)NC1CCC(CN2CCC(c3c[nH]c4ccccc34)CC2)CC1 (stereo unspecified) | 11% | 19% | -1% | 87% (active) | inactive | inactive | inactive | inactive
CC(=O)N(Cc1ccccc1-c1cccc(CNCCc2ccccc2)c1)C1CCN(Cc2ccccc2)CC1 | 30% | 19% | 0% | 89% (active) | inactive | inactive | inactive | inactive
O=C(NC1CCC(CN2CCC(c3c[nH]c4ccccc34)CC2)CC1)c1cc(-c2cccc(Cl)c2)n(-c2ccc(Cl)cc2Cl)n1 (stereo unspecified) | 25% | 53% (active) | -5% | 81% (active) | inactive | inactive | inactive | inactive
O=C(NC1CCC(CN2CCC(c3c[nH]c4ccccc34)CC2)CC1)c1csc(-c2cccc(Cl)c2Cl)n1 (stereo unspecified) | 41% | 34% | -3% | 99% (active) | inactive | inactive | inactive | inactive
CN(c1cc(NC(=O)c2ccc(F)cc2)ccn1)C1CCN(Cc2ccc(C#N)cc2)CC1 | 54% (active) | 13% | 2% | 87% (active) | inactive | inactive | inactive | inactive
O=C(/C=C/c1ccc(Cl)c(Cl)c1)NC1CCC(N2CCC(c3c[nH]c4ccc(O)cc34)CC2)CC1 (stereo unspecified) | 16% | 10% | -9% | 97% (active) | inactive | inactive | inactive | inactive
CC[C@H]1CN2CC[C@H]1C[C@H]2[C@H](O)c1cc(-c2ccc(SC)cc2)nc2ccc(OC)cc12 | 99% (active) | 9% | -1% | 98% (active) | inactive | inactive | inactive | inactive
O=C(/C=C/c1ccc(Cl)c(Cl)c1)N1CCC(CN2CCC(c3c[nH]c4ccc(O)cc34)CC2)CC1 | 100% (active) | 44% | -7% | 101% (active) | inactive | inactive | inactive | inactive
O=C(C=Cc1ccc(F)c(Br)c1)NC1CCC(CN2CCC(c3c[nH]c4ccccc34)CC2)CC1 (stereo unspecified) | 67% (active) and 50% (active) | 39% and 28% | 2% and 5% | 103% (active) and 102% (active) | inactive | inactive | inactive | inactive
CC1=CC(=O)[C@@H](O)[C@]2(C)[C@H]3[C@@]4(O)OC[C@@]35[C@@H](C[C@@H]12)OC(=O)C[C@H]5[C@@H](C)[C@H]4O | 98% (active) | 38% | 4% | 99% (active) | inactive | inactive | inactive | inactive
CN(c1ccc(NC(=O)CCOc2ccccc2)cc1)C1CCN(Cc2cccc(O)c2)CC1 | -1% | 18% | 3% | 89% (active) | inactive | inactive | inactive | inactive
CNCC(O)c1cc(Cl)c(Cl)cc1C (stereo unspecified) | 88% (active) | 0% | 2% | 98% (active) | inactive | inactive | inactive | inactive
Cc1cccc2[nH]cc(C3CCN(CC4CCC(NC(=O)/C=C/c5ccc(Cl)c(Cl)c5)CC4)CC3)c12 (stereo unspecified) | 97% (active) | 88% (active) | -4% | 101% (active) | inactive | inactive | inactive | inactive
CCOC(=O)c1ccc(CC(C)NCC(O)c2cccc(C(F)(F)F)c2)cc1 (stereo unspecified) | 98% (active) | 5% | -9% | 100% (active) | inactive | inactive | inactive | inactive
